According to the supplement of paper PMC10849652:
Of roughly 7,900 targets only a part is listed; those with a hit were picked by preference. About 0.6% of all pairs of compound and target were hits. Values without a mark were called inactive.

Experiments:
Experiment in all cases: log2 fold change, soluble protein after heating vs DMSO (PISA); higher = thermal stabilisation; K562 cells, 10 uM, 30 min; active = over 0.2 and 3.5 SD of the protein, either way, in both replicates (recomputed)
bafetinib = compound: Cc1ccc(NC(=O)c2ccc(CN3CC[C@H](N(C)C)C3)c(C(F)(F)F)c2)cc1Nc1nccc(-c2cncnc2)n1 [bafetinib]
Summary of the method: (§1)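 Quantification of soluble protein used TMTpro 16plex LC-MS/MS, with channel sums equalised. Samples were the supernatant after 21,000xg for 90 min of pooled aliquots from K562 cells (2×10^6 cells/mL) treated with 10 μM compound for 30 min, heated for 3 min over 48°C-58°C, and extracted in PBS with 0.5% NP-40 at 4°C. Values, from duplicates, describe thermal stability against control samples on a log2 fold-change scale.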

[1] = compound: Cc1cccc(CC(=O)N2CCc3c2ccc(-c2cn(C)c4ncnc(N)c24)c3F)n1
Summary of the method: as §1

nilotinib = compound: Cc1cn(-c2cc(NC(=O)c3ccc(C)c(Nc4nccc(-c5cccnc5)n4)c3)cc(C(F)(F)F)c2)cn1 [nilotinib]
Summary of the method: as §1

[2] = compound: Cc1nc(Nc2n[nH]c3c2CN(C(=O)N[C@H](CN(C)C)c2ccccc2)C3(C)C)c2sccc2n1
Summary of the method: as §1

dasatinib = compound: Cc1nc(Nc2ncc(C(=O)Nc3c(C)cccc3Cl)s2)cc(N2CCN(CCO)CC2)n1 [dasatinib]
Summary of the method: as §1

[3] = compound: Cc1ncc(-c2ccnc(Nc3ccc(S(C)(=O)=O)cc3)n2)n1C(C)C
Summary of the method: as §1

[4] = compound: Cn1cc(-c2ccc3c(c2)CCN3C(=O)Cc2cccc(C(F)(F)F)c2)c2c(N)ncnc21
Summary of the method: as §1

[5] = compound: Cn1cc(-c2ccc3nnc(C(F)(F)c4ccc5ncccc5c4)n3n2)cn1
Summary of the method: as §1

tipifarnib = compound: Cn1cncc1[C@@](N)(c1ccc(Cl)cc1)c1ccc2c(c1)c(-c1cccc(Cl)c1)cc(=O)n2C [tipifarnib]
Summary of the method: as §1

mubritinib = compound: FC(F)(F)c1ccc(/C=C/c2nc(COc3ccc(CCCCn4ccnn4)cc3)co2)cc1 [mubritinib]
Summary of the method: as §1

[6] = compound: NC(=O)Nc1cc(-c2cccc(F)c2)sc1C(=O)N[C@H]1CCCNC1
Summary of the method: as §1

[7] = compound: NC(=O)c1cnc(N[C@@H]2CCCC[C@@H]2N)nc1Nc1cccc(-n2nccn2)c1
Summary of the method: as §1

[8] = compound: NC1(c2ccc(-c3nc4ccn5c(=O)[nH]nc5c4cc3-c3ccccc3)cc2)CCC1
Summary of the method: as §1

[9] = compound: NCC(=O)Nc1ccc(-n2nc(C(F)(F)F)cc2-c2ccc3c(ccc4ccccc43)c2)cc1
Summary of the method: as §1

entinostat = compound: Nc1ccccc1NC(=O)c1ccc(CNC(=O)OCc2cccnc2)cc1 [entinostat]
Summary of the method: as §1

vorinostat = compound: O=C(CCCCCCC(=O)Nc1ccccc1)NO [vorinostat]
Summary of the method: as §1

citarinostat = compound: O=C(CCCCCCNC(=O)c1cnc(N(c2ccccc2)c2ccccc2Cl)nc1)NO [citarinostat]
Summary of the method: as §1

silmitasertib = compound: O=C(O)c1ccc2c(c1)nc(Nc1cccc(Cl)c1)c1ccncc12 [silmitasertib]
Summary of the method: as §1

[10] = compound: O=C1NC(=O)C(c2cnc3ccccn23)=C1c1cn2c3c(cc(F)cc13)CN(C(=O)N1CCCCC1)CC2
Summary of the method: as §1

[11] = compound: c1cc(OCCN2CCCCC2)cc(-c2n[nH]c3ccc(-c4nnc[nH]4)cc23)c1
Summary of the method: as §1

## POP1 (UniProt Q99575)
Sequence of UniProt Q99575 (Q99575 whole entry, looked up): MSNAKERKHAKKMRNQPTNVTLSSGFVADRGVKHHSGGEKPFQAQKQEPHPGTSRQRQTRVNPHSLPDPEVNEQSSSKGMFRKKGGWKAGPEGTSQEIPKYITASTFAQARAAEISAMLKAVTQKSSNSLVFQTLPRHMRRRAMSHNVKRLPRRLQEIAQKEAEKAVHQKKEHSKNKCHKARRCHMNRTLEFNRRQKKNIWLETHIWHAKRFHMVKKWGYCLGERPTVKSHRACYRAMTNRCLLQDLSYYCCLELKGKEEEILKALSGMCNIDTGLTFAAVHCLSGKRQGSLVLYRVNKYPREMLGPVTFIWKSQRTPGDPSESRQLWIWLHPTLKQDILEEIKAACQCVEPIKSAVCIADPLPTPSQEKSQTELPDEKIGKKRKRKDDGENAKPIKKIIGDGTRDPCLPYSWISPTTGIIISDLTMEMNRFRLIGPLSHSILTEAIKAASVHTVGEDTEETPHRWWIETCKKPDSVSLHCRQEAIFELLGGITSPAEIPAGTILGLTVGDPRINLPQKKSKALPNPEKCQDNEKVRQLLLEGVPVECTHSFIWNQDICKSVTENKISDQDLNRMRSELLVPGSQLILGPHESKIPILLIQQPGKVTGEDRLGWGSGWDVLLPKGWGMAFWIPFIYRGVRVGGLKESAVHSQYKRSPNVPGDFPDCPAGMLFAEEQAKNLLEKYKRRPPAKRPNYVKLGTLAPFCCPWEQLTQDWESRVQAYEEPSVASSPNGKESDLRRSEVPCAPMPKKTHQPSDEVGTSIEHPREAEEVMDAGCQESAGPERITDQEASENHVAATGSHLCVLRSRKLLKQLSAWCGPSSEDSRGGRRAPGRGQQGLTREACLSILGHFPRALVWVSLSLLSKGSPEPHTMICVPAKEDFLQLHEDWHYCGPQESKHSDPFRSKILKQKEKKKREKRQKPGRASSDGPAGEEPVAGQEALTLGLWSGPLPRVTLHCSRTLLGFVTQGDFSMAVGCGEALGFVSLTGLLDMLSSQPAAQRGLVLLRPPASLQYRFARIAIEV
bafetinib
  log2 fold change: 0.019
[1]
  log2 fold change: 0.002
nilotinib
  log2 fold change: 0.074
[2]
  log2 fold change: -0.018
dasatinib
  log2 fold change: 0.039
[3]
  log2 fold change: -0.037
[4]
  log2 fold change: 0.042
[5]
  log2 fold change: 0.007
tipifarnib
  log2 fold change: -0.036
mubritinib
  log2 fold change: -0.006
[6]
  log2 fold change: 0.072
[7]
  log2 fold change: 0.025
[8]
  log2 fold change: 0.03
[9]
  log2 fold change: 0.045
entinostat
  log2 fold change: -0.019
vorinostat
  log2 fold change: -0.013
citarinostat
  log2 fold change: -0.003
silmitasertib
  log2 fold change: -0.011
[10]
  log2 fold change: 0.038
[11]
  log2 fold change: -0.128

## PIK3C3 (UniProt Q8NEB9)
Sequence of UniProt Q8NEB9 (Q8NEB9 whole entry, looked up): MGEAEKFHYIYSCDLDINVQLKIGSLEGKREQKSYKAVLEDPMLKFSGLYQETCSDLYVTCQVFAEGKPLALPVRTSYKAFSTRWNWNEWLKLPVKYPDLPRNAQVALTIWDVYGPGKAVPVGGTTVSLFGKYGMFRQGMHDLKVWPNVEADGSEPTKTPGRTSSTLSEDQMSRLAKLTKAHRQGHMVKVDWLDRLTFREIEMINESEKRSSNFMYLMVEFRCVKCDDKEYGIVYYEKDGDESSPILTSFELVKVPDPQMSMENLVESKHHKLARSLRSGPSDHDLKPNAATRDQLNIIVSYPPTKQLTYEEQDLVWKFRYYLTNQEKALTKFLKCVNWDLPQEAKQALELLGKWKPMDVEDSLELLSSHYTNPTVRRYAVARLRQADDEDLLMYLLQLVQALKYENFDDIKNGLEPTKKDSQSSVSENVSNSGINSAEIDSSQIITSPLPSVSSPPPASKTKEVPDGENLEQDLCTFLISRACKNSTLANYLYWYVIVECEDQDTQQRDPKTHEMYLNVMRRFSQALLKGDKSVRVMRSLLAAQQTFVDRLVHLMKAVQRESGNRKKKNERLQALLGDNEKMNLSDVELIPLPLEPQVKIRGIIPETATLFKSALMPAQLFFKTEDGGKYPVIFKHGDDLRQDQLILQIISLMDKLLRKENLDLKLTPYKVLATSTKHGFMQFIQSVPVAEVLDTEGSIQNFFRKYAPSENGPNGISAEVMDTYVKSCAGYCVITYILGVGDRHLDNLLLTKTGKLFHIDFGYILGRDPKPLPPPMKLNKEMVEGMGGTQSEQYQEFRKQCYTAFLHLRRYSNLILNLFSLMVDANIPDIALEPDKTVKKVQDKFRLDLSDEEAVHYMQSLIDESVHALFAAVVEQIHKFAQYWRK
bafetinib
  log2 fold change: 0.065
[1]
  log2 fold change: -0.011
nilotinib
  log2 fold change: 0.043
[2]
  log2 fold change: -0.039
dasatinib
  log2 fold change: -0.04
[3]
  log2 fold change: 0.202
[4]
  log2 fold change: -0.035
[5]
  log2 fold change: -0.006
tipifarnib
  log2 fold change: 0.047
mubritinib
  log2 fold change: 0.042
[6]
  log2 fold change: 0.068
[7]
  log2 fold change: 0.117
[8]
  log2 fold change: -0.018
[9]
  log2 fold change: -0.015
entinostat
  log2 fold change: -0.03
vorinostat
  log2 fold change: -0.038
citarinostat
  log2 fold change: -0.038
silmitasertib
  log2 fold change: 0.051
[10]
  log2 fold change: 0.078
[11]
  log2 fold change: -0.041

## PRKCB isoform 2 (UniProt P05771)
Sequence of UniProt P05771 (P05771 whole entry, looked up): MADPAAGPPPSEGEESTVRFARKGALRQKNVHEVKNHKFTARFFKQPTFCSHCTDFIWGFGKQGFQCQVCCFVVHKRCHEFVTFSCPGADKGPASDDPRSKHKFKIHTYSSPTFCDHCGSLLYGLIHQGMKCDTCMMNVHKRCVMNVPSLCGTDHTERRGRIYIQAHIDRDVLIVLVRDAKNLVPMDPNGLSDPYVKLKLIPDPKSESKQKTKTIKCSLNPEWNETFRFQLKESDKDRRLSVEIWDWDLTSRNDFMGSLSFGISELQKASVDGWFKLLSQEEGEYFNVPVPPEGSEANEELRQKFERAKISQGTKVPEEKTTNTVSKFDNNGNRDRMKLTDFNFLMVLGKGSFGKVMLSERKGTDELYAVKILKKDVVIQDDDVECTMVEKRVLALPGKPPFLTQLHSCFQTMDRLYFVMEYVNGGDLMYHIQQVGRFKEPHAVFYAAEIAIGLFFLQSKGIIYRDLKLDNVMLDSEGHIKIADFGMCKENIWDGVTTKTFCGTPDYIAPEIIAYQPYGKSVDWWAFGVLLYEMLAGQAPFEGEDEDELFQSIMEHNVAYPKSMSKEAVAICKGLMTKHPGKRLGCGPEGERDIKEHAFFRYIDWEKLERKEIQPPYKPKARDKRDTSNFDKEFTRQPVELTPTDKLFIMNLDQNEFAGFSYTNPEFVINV
bafetinib
  log2 fold change: -0.037
[1]
  log2 fold change: 0.025
nilotinib
  log2 fold change: -0.022
[2]
  log2 fold change: -0.3 (active)
dasatinib
  log2 fold change: -0.054
[3]
  log2 fold change: 0.034
[4]
  log2 fold change: 0.04
[5]
  log2 fold change: 0
tipifarnib
  log2 fold change: -0.051
mubritinib
  log2 fold change: 0.054
[6]
  log2 fold change: -0.052
[7]
  log2 fold change: -0.037
[8]
  log2 fold change: -0.118
[9]
  log2 fold change: -0.058
entinostat
  log2 fold change: 0.045
vorinostat
  log2 fold change: 0.02
citarinostat
  log2 fold change: 0.041
silmitasertib
  log2 fold change: 0.032
[10]
  log2 fold change: -0.051
[11]
  log2 fold change: 0.02

## PCBP1 (UniProt Q15365)
Sequence of UniProt Q15365 (Q15365 whole entry, looked up): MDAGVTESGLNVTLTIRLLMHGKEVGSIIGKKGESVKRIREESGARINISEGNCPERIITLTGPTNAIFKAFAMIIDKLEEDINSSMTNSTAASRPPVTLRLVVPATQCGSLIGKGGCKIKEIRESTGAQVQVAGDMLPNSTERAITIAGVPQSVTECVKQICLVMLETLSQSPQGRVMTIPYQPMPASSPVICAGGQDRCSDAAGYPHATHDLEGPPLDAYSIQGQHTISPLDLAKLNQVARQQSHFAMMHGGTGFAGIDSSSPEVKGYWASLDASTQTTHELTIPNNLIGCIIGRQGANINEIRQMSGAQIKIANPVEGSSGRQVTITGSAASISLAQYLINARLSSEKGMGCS
bafetinib
  log2 fold change: -0.007
[1]
  log2 fold change: 0.033
nilotinib
  log2 fold change: -0.057
[2]
  log2 fold change: -0.086
dasatinib
  log2 fold change: -0.111
[3]
  log2 fold change: -0.026
[4]
  log2 fold change: 0.064
[5]
  log2 fold change: -0.004
tipifarnib
  log2 fold change: -0.119
mubritinib
  log2 fold change: -0.011
[6]
  log2 fold change: 0.007
[7]
  log2 fold change: -0.015
[8]
  log2 fold change: -0.069
[9]
  log2 fold change: -0.021
entinostat
  log2 fold change: 0.044
vorinostat
  log2 fold change: 0.055
citarinostat
  log2 fold change: 0.075
silmitasertib
  log2 fold change: 0.028
[10]
  log2 fold change: -0.046
[11]
  log2 fold change: 0.002

## PBK (UniProt Q96KB5)
Sequence of UniProt Q96KB5 (Q96KB5 whole entry, looked up): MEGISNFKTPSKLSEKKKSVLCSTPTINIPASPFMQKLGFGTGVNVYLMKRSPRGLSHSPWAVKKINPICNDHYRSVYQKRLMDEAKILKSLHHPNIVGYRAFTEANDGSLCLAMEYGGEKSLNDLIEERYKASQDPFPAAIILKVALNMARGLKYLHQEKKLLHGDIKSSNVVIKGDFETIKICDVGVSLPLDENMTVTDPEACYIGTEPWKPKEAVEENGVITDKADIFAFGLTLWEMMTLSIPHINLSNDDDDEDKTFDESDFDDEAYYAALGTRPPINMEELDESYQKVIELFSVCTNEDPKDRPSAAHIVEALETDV
bafetinib
  log2 fold change: 0.064
[1]
  log2 fold change: 0.064
nilotinib
  log2 fold change: -0.053
[2]
  log2 fold change: -0.152
dasatinib
  log2 fold change: -0.084
[3]
  log2 fold change: 0.078
[4]
  log2 fold change: -0.004
[5]
  log2 fold change: 0.059
tipifarnib
  log2 fold change: -0.067
mubritinib
  log2 fold change: -0.06
[6]
  log2 fold change: -0.1
[7]
  log2 fold change: -0.045
[8]
  log2 fold change: -0.098
[9]
  log2 fold change: -0.088
entinostat
  log2 fold change: 0.095
vorinostat
  log2 fold change: 0.154
citarinostat
  log2 fold change: 0.119
silmitasertib
  log2 fold change: 0.157
[10]
  log2 fold change: 0.02
[11]
  log2 fold change: -0.011

## PCYT1A (UniProt P49585)
Sequence of UniProt P49585 (P49585 whole entry, looked up): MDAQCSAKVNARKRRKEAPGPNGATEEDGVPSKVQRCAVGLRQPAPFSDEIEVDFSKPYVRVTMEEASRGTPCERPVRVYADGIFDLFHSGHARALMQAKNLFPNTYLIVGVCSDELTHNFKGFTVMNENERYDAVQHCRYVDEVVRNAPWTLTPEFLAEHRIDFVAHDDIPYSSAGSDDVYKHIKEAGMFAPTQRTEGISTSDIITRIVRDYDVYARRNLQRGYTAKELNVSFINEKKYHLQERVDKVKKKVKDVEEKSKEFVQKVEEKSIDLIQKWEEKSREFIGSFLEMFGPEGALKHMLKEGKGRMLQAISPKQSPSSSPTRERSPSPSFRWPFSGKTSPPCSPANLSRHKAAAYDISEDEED
bafetinib
  log2 fold change: -0.142
[1]
  log2 fold change: 0.035
nilotinib
  log2 fold change: -1.47 (active)
[2]
  log2 fold change: -0.129
dasatinib
  log2 fold change: -0.185
[3]
  log2 fold change: -0.04
[4]
  log2 fold change: 0.033
[5]
  log2 fold change: 0.001
tipifarnib
  log2 fold change: 0.006
mubritinib
  log2 fold change: 0.176
[6]
  log2 fold change: -0.015
[7]
  log2 fold change: -0.093
[8]
  log2 fold change: -0.234
[9]
  log2 fold change: -0.066
entinostat
  log2 fold change: 0.033
vorinostat
  log2 fold change: 0.086
citarinostat
  log2 fold change: 0.081
silmitasertib
  log2 fold change: 0.022
[10]
  log2 fold change: -0.06
[11]
  log2 fold change: -0.002

## PRPF31 (UniProt Q8WWY3)
Sequence of UniProt Q8WWY3 (Q8WWY3 whole entry, looked up): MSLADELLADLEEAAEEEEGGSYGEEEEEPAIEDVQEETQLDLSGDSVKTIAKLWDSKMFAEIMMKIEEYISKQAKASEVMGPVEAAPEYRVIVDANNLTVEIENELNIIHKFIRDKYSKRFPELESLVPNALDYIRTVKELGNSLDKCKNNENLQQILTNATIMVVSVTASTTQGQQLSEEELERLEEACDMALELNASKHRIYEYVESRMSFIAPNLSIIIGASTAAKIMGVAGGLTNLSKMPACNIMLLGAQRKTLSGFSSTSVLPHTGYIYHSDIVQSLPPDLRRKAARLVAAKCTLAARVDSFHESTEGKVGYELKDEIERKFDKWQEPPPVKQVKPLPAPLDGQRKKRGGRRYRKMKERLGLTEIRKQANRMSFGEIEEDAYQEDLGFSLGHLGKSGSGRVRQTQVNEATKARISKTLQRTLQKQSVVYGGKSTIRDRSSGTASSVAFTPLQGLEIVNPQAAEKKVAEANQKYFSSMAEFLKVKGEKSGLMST
bafetinib
  log2 fold change: -0.012
[1]
  log2 fold change: 0.01
nilotinib
  log2 fold change: -0.037
[2]
  log2 fold change: -0.572 (active)
dasatinib
  log2 fold change: -0.274
[3]
  log2 fold change: -0.387
[4]
  log2 fold change: 0.055
[5]
  log2 fold change: 0.053
tipifarnib
  log2 fold change: -0.031
mubritinib
  log2 fold change: -0.014
[6]
  log2 fold change: -0.076
[7]
  log2 fold change: -0.138
[8]
  log2 fold change: -0.241
[9]
  log2 fold change: -0.065
entinostat
  log2 fold change: 0.071
vorinostat
  log2 fold change: 0.182
citarinostat
  log2 fold change: 0.042
silmitasertib
  log2 fold change: -0.038
[10]
  log2 fold change: -0.194
[11]
  log2 fold change: -0.038

## PPOX (UniProt P50336)
Sequence of UniProt P50336 (P50336 whole entry, looked up): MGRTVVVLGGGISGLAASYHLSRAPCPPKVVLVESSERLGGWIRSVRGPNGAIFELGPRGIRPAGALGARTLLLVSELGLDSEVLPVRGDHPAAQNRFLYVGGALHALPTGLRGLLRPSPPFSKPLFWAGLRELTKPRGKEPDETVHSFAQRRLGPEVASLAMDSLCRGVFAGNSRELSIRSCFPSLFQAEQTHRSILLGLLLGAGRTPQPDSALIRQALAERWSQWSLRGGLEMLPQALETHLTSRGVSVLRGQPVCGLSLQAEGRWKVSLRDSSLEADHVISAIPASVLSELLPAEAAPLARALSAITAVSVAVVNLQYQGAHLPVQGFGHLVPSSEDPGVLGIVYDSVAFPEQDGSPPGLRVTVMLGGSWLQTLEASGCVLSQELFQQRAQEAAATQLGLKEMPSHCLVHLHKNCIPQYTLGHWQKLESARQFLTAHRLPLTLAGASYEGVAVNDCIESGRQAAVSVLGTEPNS
bafetinib
  log2 fold change: -0.031
[1]
  log2 fold change: -0.013
nilotinib
  log2 fold change: 0.494
[2]
  log2 fold change: 0.027
dasatinib
  log2 fold change: 0.208
[3]
  log2 fold change: -0.015
[4]
  log2 fold change: 0.192
[5]
  log2 fold change: 0.086
tipifarnib
  log2 fold change: 0.08
mubritinib
  log2 fold change: 0
[6]
  log2 fold change: -0.042
[7]
  log2 fold change: -0.228
[8]
  log2 fold change: -0.182
[9]
  log2 fold change: -0.009
entinostat
  log2 fold change: 0.04
vorinostat
  log2 fold change: 0.003
citarinostat
  log2 fold change: 0.02
silmitasertib
  log2 fold change: 0.158
[10]
  log2 fold change: 0.094
[11]
  log2 fold change: 0.018
